Active and inactive are the calls of the source. How the calls were made is not given here.
molecular target: Pantothenate synthetase (Mycobacterium tuberculosis (strain ATCC 25618 / H37Rv)) (UniProt P9WIL5); assay: Recombinant Mtb pantothenate synthetase (PanC) inhibitors, coupled enzyme, confirmatory (AID 375); settings: coupled enzyme assay; at 10 µM, stronger effect = higher value;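 further: 0% = full reaction with vehicle and 100% = no enzyme background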
Sequence (P9WIL5 whole entry, looked up): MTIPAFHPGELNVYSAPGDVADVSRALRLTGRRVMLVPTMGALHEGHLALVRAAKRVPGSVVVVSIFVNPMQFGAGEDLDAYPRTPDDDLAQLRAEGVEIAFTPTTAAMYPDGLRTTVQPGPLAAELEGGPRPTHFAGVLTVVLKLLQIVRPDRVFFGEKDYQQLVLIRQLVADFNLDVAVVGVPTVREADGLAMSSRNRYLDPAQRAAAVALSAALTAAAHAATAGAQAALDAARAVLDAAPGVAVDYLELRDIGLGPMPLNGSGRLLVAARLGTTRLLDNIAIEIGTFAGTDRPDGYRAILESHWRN

| SMILES | inhibition |
| --- | --- |
| O=c1[nH]c(N2CCCCC2)nc2c1CCCC2 | 0% (inactive) |
| O=C(NCC1CCCO1)C1c2ccccc2C(=O)N1C1CCCCCC1 (stereo not given) | 0% (inactive) |
| CC1CN(CC(O)COc2ccccc2C(C)(C)C)CC(C)O1 (stereo not given) | 0% (inactive) |
| COC(=O)[C@H](C)NC(=O)NCc1ccc(F)cc1 | 1% (inactive) |
| COc1ccc(S(=O)(=O)Cc2ccc(C(=O)N3CCN(Cc4ccccc4)CC3)o2)cc1 | 0% (inactive) |
| O=C(Nc1ccncc1)C1c2ccccc2Oc2ccccc21 | 0% (inactive) |
| O=C(CSc1nc2ccccc2c(=O)n1CCC(=O)N1CCCCC1)NCc1ccccc1 | 0% (inactive) |
| CCOc1ccc(NC2c3ccccc3C(=O)N2Cc2ccco2)cc1 (stereo not given) | 1% (inactive) |
| Cc1nc(/N=C\N(C)C)sc1C(=O)Nc1ccccc1 | 0% (inactive) |
| CCOC(=O)c1ccc(NC(=O)N2CCN(CCc3ccccc3)CC2)cc1 | 0% (inactive) |
| COc1ccc(-c2[nH]nc3c2C(c2ccncc2)C(C#N)=C(N)O3)cc1 (stereo not given) | 0% (inactive) |
| CCc1nc(N)nc(N)c1-c1ccc(Cl)cc1 | 0% (inactive) |
| Oc1ccc(N2CCN(C(c3cccnc3)c3nnnn3Cc3ccccc3)CC2)cc1 (stereo not given) | 0% (inactive) |
| CCOC(=O)N1CCC(N2C(=O)c3ccccc3C2Nc2ccc3c(C)cc(=O)oc3c2)CC1 (stereo not given) | 4% (inactive) |
| CC1=C(n2nnc3ccccc32)C(c2ccccc2)C(C#N)=C(N)O1 (stereo not given) | 5% (inactive) |
| COc1ccc(S(=O)(=O)N2CCOCC2)cc1C(=O)Nc1cc(C)on1 | 0% (inactive) |
| CCOC(=O)c1sc(NC(=O)CSc2ncn(-c3ccccc3)n2)nc1C | 3% (inactive) |
| c1ccc(-c2nn3nnnc3c3ccccc23)cc1 | 4% (inactive) |
| CCOc1ccccc1N1C(=O)CC(Sc2ncccc2C(=O)O)C1=O (stereo not given) | 0% (inactive) |
| Cc1nc2ccccn2c(=O)c1CCN1CCC(C(=O)c2ccc(F)cc2)CC1 | 0% (inactive) |

| SMILES | inhibition |
| --- | --- |
| CCn1c(SCC(=O)Nc2cccc(C)c2)nc2c(c1=O)SC(C)C2 (stereo not given) | 1% (inactive) |
| O=C(Nc1ccc(S(=O)(=O)N2CCCCCC2)cc1)c1ccco1 | 2% (inactive) |
| COc1ccc(-c2nc(C(N)=O)c3[nH]c(=O)n(-c4cccc(Cl)c4)c3n2)cc1OC | 1% (inactive) |
| COCCNC(=O)C(c1ccc(C)o1)N(Cc1ccc(F)cc1)C(=O)Cn1nnc2ccccc21 (stereo not given) | 8% (inactive) |
| Cc1ccc(Cn2nnc3c(=O)[nH]c(C4CCN(C(=O)c5cccs5)CC4)nc32)cc1 | 0% (inactive) |
| COc1cccc(CC(=O)Nn2c(C)nc3ccccc3c2=O)c1 | 2% (inactive) |
| CCC(=O)N1CCc2cc(S(=O)(=O)CCC(=O)Nc3ccc(C)c(F)c3)ccc21 | 0% (inactive) |
| CN(C)CCOC(=O)C(c1ccccc1)C1(O)CCCC1 (stereo not given) | 5% (inactive) |
| O=C(Nc1cccnc1)c1ccc2c(c1)OCO2 | 0% (inactive) |
| Cc1cc(C)c(C(=O)CSc2nnc(-c3ccccc3Br)o2)cc1C | 2% (inactive) |
| CCN1CCc2c(C#N)c(N3CCOCC3)nc(NCc3ccccc3)c2C1 | 0% (inactive) |
| CCOC(=O)N1CCN(C(=O)CSc2ncnc3ccccc23)CC1 | 0% (inactive) |
| COc1ccccc1CN1C(=S)SC(C)(C)C1NO (stereo not given) | 0% (inactive) |
| CCn1c(SCc2nc3ccccc3c(=O)[nH]2)nnc1-c1cccnc1 | 4% (inactive) |
| COCCNC(=O)CN1CCN(Cc2cccc(Cl)c2)C1=O | 0% (inactive) |
| Cc1ccc(S(=O)(=O)N2CCN(S(=O)(=O)N(C)C)CC2)cc1 | 0% (inactive) |
| COc1ccc(C)cc1C(=O)CCC(=O)Nc1ccccc1N1CCOCC1 | 2% (inactive) |
| O=C1CC(c2cccnc2)c2cc3c(cc2N1)OCO3 (stereo not given) | 0% (inactive) |
| COCC(=O)NC(c1ccccc1)c1ccccc1 | 7% (inactive) |
| CC(=O)c1cc(Cl)ccc1OC(=O)c1ccco1 | 0% (inactive) |

Source: PubChem BioAssay
